From PubChem BioAssay come the findings set out here.

This experiment has as its system glycogen synthase kinase-3 (GSK3A per assay name; protocol says GSK3B). Description: compounds binding glycogen synthase kinase-3 – biochemical, small-molecule microarray, 635 nm fluorescence, GSK3A, primary screen (AID 1103). Further: the record names both GSK3A and GSK3B. Particulars: fluorescence 635 nm, higher = more signal.
Regarding `CCOC(=O)C1=CCC(c2ccco2)N(S(=O)(=O)c2ccc(C)cc2)C1` (stereo not given), the composite z-score came to 1.3. Consider `COCCOC(=O)N1C(=O)[C@@]2(c3cc(C#CCC(C(=O)OC)C(=O)OC)ccc31)[C@H](C(=O)NC[C@H](O)c1ccccc1)[C@H]1C(=O)O[C@H](c3ccccc3)[C@H](c3ccccc3)N1[C@@H]2c1ccc(OCCO)cc1`, for which the composite z-score amounted to 1.35.

In the case of `CCCNC(=O)[C@@]1(Sc2ccc(C)cc2)CC(=O)N(C(C)C)[C@@H]1c1ccc(CO)cc1I`, the composite z-score was -1.33. Then `COC(=O)[C@@]1(Cc2ccc(F)cc2)[C@H]2c3cc(C(=O)N4CCCC4)n(C)c3C[C@H]2CN1C(=O)c1ccccc1`, with 0.128; and `O=C1O[C@H](c2ccccc2)[C@H](c2ccccc2)N2[C@H]1[C@@H](C(=O)N1CCCCCCC1)[C@]1(C(=O)Nc3ccc(C#CC4(O)CCCCCC4)cc31)[C@H]2c1ccc(O)cc1`, with 1.34. For the compound `O=C1O[C@H](c2ccccc2)[C@H](c2ccccc2)N2[C@H]1[C@@H](C(=O)O)[C@]1(C(=O)Nc3ccc(C#CC4(O)CCCCCC4)cc31)[C@H]2c1ccc(O)cc1`, the composite z-score is -0.103. Then `COCCOC(=O)N1C(=O)[C@@]2(c3ccccc31)[C@H](c1ccccc1OCCO)N1[C@H](c3ccccc3)[C@H](c3ccccc3)OC(=O)[C@H]1[C@@H]2C(N)=O`, with 1.25. Compound `NC(=O)[C@@H]1[C@H]2C(=O)O[C@H](c3ccccc3)[C@H](c3ccccc3)N2[C@H](c2ccc(OCCO)cc2)[C@@]12C(=O)Nc1ccc(C#CCCO)cc12` came in with a composite z-score of -0.168.

The compound `Cc1cccc([C@H]2C[C@H]3C(Br)=C[C@@H]2C(=O)[C@]32CO2)c1` gave a composite z-score of -0.869. Then `COc1ccc(C#Cc2ccc3c(c2)[C@]2(C(=O)N3)[C@H](C(=O)Nc3nc4ccccc4s3)[C@H]3C(=O)O[C@H](c4ccccc4)[C@H](c4ccccc4)N3[C@@H]2c2ccccc2OCCO)cc1`, with 0.933; and `C=CCNC(=O)[C@@H]1[C@H]2C(=O)O[C@H](c3ccccc3)[C@H](c3ccccc3)N2[C@H](c2ccc(OCCO)cc2)[C@@]12C(=O)N(C(=O)OCCOC)c1ccc(C#CCCO)cc12`, with 1.28; and `COCC(=C=CC[C@@H](O)c1cccc(OCCO)c1)CCO`, with 0.162. The compound `COCCOC(=O)N1C(=O)[C@@]2(c3cc(C#CC4(O)CCCCCC4)ccc31)[C@H](C(=O)N1CCN(c3ncccn3)CC1)[C@H]1C(=O)O[C@H](c3ccccc3)[C@H](c3ccccc3)N1[C@@H]2c1ccccc1OCCO` gave a composite z-score of 1.29.

`[N-]=[N+]=Nc1ccccc1C[C@]1(C(=O)O)N=C(c2ccc(OCCCO)cc2)O[C@H]1c1ccccc1N=[N+]=[N-]`: the composite z-score stood at 1.06. In the case of `NC(=O)NCC#Cc1ccc2c(c1)[C@]1(C(=O)N2)[C@H](C(=O)N2CCN(c3ncccn3)CC2)[C@H]2C(=O)O[C@H](c3ccccc3)[C@H](c3ccccc3)N2[C@@H]1c1ccc(OCCO)cc1`, the composite z-score is -0.364.

The compound `CN(C)C(=O)[C@@]1(Cc2ccccc2)COC(c2ccc(OCCCO)cc2)=N1` registered a composite z-score of 0.792. `CCN(CC)c1ccc(N2CC=CC34O[C@@H]5C=CCCOC(=O)C5[C@H]3C(=O)N(CCO)[C@@H]4C2=O)cc1` (stereo not given in full) returned a composite z-score of -0.908. With `C[C@@H]1ON(c2ccc(I)cc2)[C@H](c2ccc(OC(=O)OC(C)(C)C)cc2)[C@H]1C(=O)N1C(=O)OC[C@H]1Cc1ccccc1`, the composite z-score was determined as 1.07.

Regarding `COc1cc(CO)cc(I)c1O[C@H]1C=C(C(=O)NCCO)C[C@@H](NCC2CCCCC2)[C@@H]1O`, the composite z-score amounted to 0.0102.

The compound `C=CCNC(=O)[C@@H]1[C@H]2C(=O)O[C@H](c3ccccc3)[C@H](c3ccccc3)N2[C@H](c2ccc(O)cc2)[C@@]12C(=O)Nc1ccc(C#CCC(C(=O)OC)C(=O)OC)cc12` had a composite z-score of 0.958.

In turn, `CCOC(=O)C1=C[C@@H](c2ccccc2)N(S(=O)(=O)c2ccc(C)cc2)[C@H]1c1ccccc1` registered a composite z-score of -0.193. Then `[N-]=[N+]=NC[C@H](Cc1ccccc1)NC(=O)c1ccccc1`, with -0.089. The compound `COc1ccc(C(O)C2C=CC3C(=O)N(c4ccccc4)C(=O)C3N2Nc2ccccc2F)cc1` (stereo not given) displayed a composite z-score of 0.102. Then `C#C[C@@H](CC)O[Si](C#CCCCC#N)(C(C)C)C(C)C`, with -0.021.

In turn, `CCCCCCCCCCC(O)C1C=CC2C(=O)N(C)C(=O)C2N1Nc1cc(OC)c(OC)c(OC)c1` (stereo not given) had a composite z-score of -1.29. Turning to `C=C[C@H](C)[C@H](OC(=O)Nc1ccc(OC)cc1)c1ccc(OCCO)cc1`, the composite z-score is -0.78.

As for `COCCOC(=O)N1C(=O)[C@@]2(c3cc(C#CC4(O)CCCCCC4)ccc31)[C@H](c1ccc(OCCO)cc1)N1[C@H](c3ccccc3)[C@H](c3ccccc3)OC(=O)[C@H]1[C@@H]2C(=O)Nc1nc2ccccc2s1`, the composite z-score came out at 0.522. `O=c1cccc(-c2ccco2)o1` had a composite z-score of 0.829. Then `CN(C)C(=O)[C@@]1(Cc2ccccc2N=[N+]=[N-])N=C(c2ccc(OCCCO)cc2)O[C@H]1c1ccccc1`, with 1.22; and `CC(C)[C@H]1NC(=O)[C@@]23C(=O)N[C@@H](Cc4ccccc4)C2[C@H](C)[C@@]2(C)O[C@H]2C3/C=C/CCC/C=C/CNC(=O)[C@H](Cc2ccccc2)NC1=O` (stereo not given in full), with 0.291; and `C=CCC(OC(C)=O)[C@@H]1[C@@H](N(Cc2cc3ccccc3o2)C(=O)c2ccc(-c3ccccc3)cc2)c2cc(OCCCO)ccc2N1C(=O)Cc1ccc(OC)cc1` (stereo not given in full), with -0.744.

Regarding `[N-]=[N+]=NCc1ccccc1[C@H]1OC(c2ccc(OCCCO)cc2)=N[C@@]1(CCS(=O)(=O)c1ccccc1)C(=O)NCc1ccccc1`, the composite z-score worked out at 1.29. Then `CC(=O)n1cc(C(O)C2C=CC3C(=O)N(c4ccccc4)C(=O)C3N2Nc2ccc(C(C)C)cc2)c2ccccc21` (stereo not given), with 1.1; and `C=C(COC)C(=O)CC[C@H](OC(C)=O)c1ccc(OCCO)cc1`, with -0.143. Then `Cc1ccccc1C(O)C1C=CC2C(=O)NC(=O)C2N1Nc1ccc(Cl)cc1Cl` (stereo not given), with 0.332.
